Bioassay records (PubChem BioAssay)
In the library only some 3.8% were active in any assay of this set; here they are far more common.
TGFb inhibitor = TGF-b pathway inhibition; HepG2 CAGA-GFP TGF-b/SMAD3 reporter, GFP fluorescence, 18 h; TGF-beta stimulated, 500 pg/mL final; Potency, µM (series often up to 46.1 µM), most hits filed as inhibitors; actives 1.2% (n = 410,000); also: nearly all actives have a fitted effect of over 65% in size
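Inhibition was scored as loss of TGF-beta-induced (500 pg/mL final, 18 hours, 37 degrees C) GFP in HEPG2 cells carrying a CAGA-GFP reporter, in DMEM with 1% FBS. Well GFP was summed per cell; Activity was normalised to unstimulated and stimulated DMSO wells, then concentration-response fitting.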
A549 viability = A549 cytotoxicity, counter-screen for Nrf2 inhibitors. Potency, µM (top dose mostly 46 µM), actives largely listed as inhibitors. actives 0.16% (n = 390,000). A549 ARE-Fluc cells, CellTiter-Fluor viability, 18-24 h
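A549 ARE_Fluc cells in 5% FBS OPTI-MEM were exposed to compounds in concentration-response for 18-24 h at 37 deg C. Viability was read by CellTiter-Fluor fluorescence (Ex 405/Em 525) after 30 min, before the luciferase read.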
Nrf2 inh = Nrf2 pathway inhibition. actives 2.1% (n = 360,000). A549 ARE-Fluc reporter, luciferase luminescence, 18-24 h. Potency, µM (titrated, usually from 46 µM), usual class: inhibitors; also: nearly all actives have a fitted effect of over 60% in size
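Nrf2 function is reported as luminescence of an ARE-controlled luciferase in A549 cells. Compounds were tested at several concentrations, and a CellTiter-Fluor read on the same wells flagged cytotoxicity.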
ATXN2 expr inh = reduces ATXN2 reporter expression in HEK-293 cells | HEK-293 ATXN2-luciferase reporter, luminescence, 24 h | AID 1745845 | Potency, µM (doses to about 57 µM), actives largely listed as inhibitors | actives 0.72% (n = 360,000); also: nearly all actives have a fitted effect of over 55% in size
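qHTS (up to 57 uM final) was run with 24 h compound exposure of reporter cells at 37 °C. Each well was multiplexed: SteadyGlo luminescence measured ATXN2-luciferase expression after a fluorogenic Gly-Phe-AFC viability readout (25 uM final).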
ATXN viability = reduces viability in counter-screen for ATXN expression inhibitors. actives 0.49% (n = 400,000). AID 651635. S2 cells (HEK-293 line with an ATXN2-luciferase reporter) viability, CellTiter-Fluor protease fluorescence, 24 h. Potency, µM (titrated, usually from 56.7 µM), hits mostly cytotoxic; also: nearly all actives have a fitted effect of over 40% in size
HepG2 tox = kills HepG2 cells in TGF-b inhibitor counter-screen. actives 0.76% (n = 410,000). AID 588856. HepG2 CAGA-GFP viability, ATP luminescence, 18 h. Potency, µM (doses to about 46.1 µM), usual class: cytotoxic
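CellTiter-Glo luminescence gave cytotoxicity after 18 hours at 37 degrees C. The cells were HepG2 CAGA-GFP in 1% FBS DMEM, stimulated with 500 pg/mL TGF-beta after compound addition. %Activity was normalised to no-cell wells (complete cell-killing) and DMSO (no toxicity), and curves were fitted and classified.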
Each line names hits and unclear results; the compound was inactive in the other large screens; ! = not confirmed by another sample. Calls follow the shape of the dose curve; as a rule, active = well fitted curve in the direction sought with a large enough effect; inconclusive = small, poorly fitted or top-dose-only effect, or another doubt; inactive = no such curve, though single readings can be large; an effect the other way counts as inactive or inconclusive.

Cc1ccc(-c2csc3ncnc(Sc4nnnn4C)c23)cc1	none (no result: TGFb inhibitor, ATXN2 expr inh, ATXN viability, HepG2 tox)
O=C1CCCc2cc(S(=O)(=O)N3CCCC(C(=O)NCc4ccc(Cl)cc4)C3)ccc2N1 (stereo unspecified)	Nrf2 inh inconclusive
CCCCCc1cc(=O)oc2c(C(CCN3CCCC3)c3ccc(N(C)C)cc3)c(OC)cc(OC)c12 (stereo unspecified)	TGFb inhibitor inconclusive, ATXN2 expr inh inconclusive, ATXN viability 31.6µM, HepG2 tox 12.6µM
CN1CC(c2ccccn2)C2(SC(=S)N(Cc3ccccc3)C2=O)C12C(=O)Nc1ccccc12 (stereo unspecified)	TGFb inhibitor inconclusive, Nrf2 inh 23µM, ATXN2 expr inh inconclusive, ATXN viability inconclusive
COc1ccc(CN2C(=O)C(NC(=O)c3ccc(C)cc3)(C(F)(F)F)N=C2c2ccccc2)cc1 (stereo unspecified)	TGFb inhibitor inconclusive
Cc1ccccc1Oc1cc(-n2ncc(Cl)c(Cl)c2=O)ncn1	TGFb inhibitor 4µM, A549 viability inconclusive, Nrf2 inh inconclusive, ATXN2 expr inh 7.9µM, ATXN viability 7.9µM, HepG2 tox 7.1µM
COc1cccc(N2CCN(c3c4c(nc5ncnn35)CCC4)CC2)c1	Nrf2 inh 13µM
CCc1cc(C(=O)N2CCN(C(=O)c3ccccc3)CC2)sc1C	Nrf2 inh inconclusive, HepG2 tox 5µM
CSc1nc2c([nH]1)c(=S)n(C)c(=O)n2C	TGFb inhibitor 13µM
C[C@@H](NC(=O)/C(C#N)=C/c1ccc(O)c(O)c1)c1ccccc1	ATXN viability inconclusive
CC(=O)c1ccc(NS(=O)(=O)c2ccc(C(C)(C)C)cc2)cc1	TGFb inhibitor inconclusive, Nrf2 inh 8.2µM
CN1C(C(=O)Nc2ccc(C(=O)O)cc2)=C(O)c2ccccc2S1(=O)=O	HepG2 tox 5.62µM
COc1cc(F)c(S(=O)(=O)N2CCCN(S(=O)(=O)c3cccc(N)c3)CC2)c(F)c1	Nrf2 inh 26µM! (no result: TGFb inhibitor, ATXN2 expr inh, ATXN viability, HepG2 tox)
O=C(CCl)N1N=C(c2ccco2)CC1c1cccs1 (stereo unspecified)	TGFb inhibitor inconclusive, A549 viability inconclusive, Nrf2 inh inconclusive, ATXN2 expr inh inconclusive (no result: ATXN viability)
O=C(NCCCN1CCN(c2ccccc2)CC1)c1nnc(Cc2c(F)cccc2Cl)o1	none (no result: ATXN2 expr inh, ATXN viability)
Cc1cccc(NC(=S)/N=C(\N)Nc2nc(C)c3ccc(C)cc3n2)c1	TGFb inhibitor inconclusive, A549 viability inconclusive, Nrf2 inh 14.6µM
Cc1cc2c(s1)c1cnn(Cc3ccc(S(C)(=O)=O)cc3)c(=O)c1n2C	Nrf2 inh 21µM (no result: TGFb inhibitor, ATXN2 expr inh, ATXN viability, HepG2 tox)
Cc1ccc(-c2nnc(Nc3ccc(O)cc3)c3ccccc23)cc1S(=O)(=O)N1CCCCC1	TGFb inhibitor 2µM (no result: ATXN2 expr inh, ATXN viability)
CC(OC(=O)c1ccccc1Nc1ccc(SC(F)F)cc1)C(N)=O (stereo unspecified)	TGFb inhibitor inconclusive, Nrf2 inh 26µM, ATXN viability inconclusive
COc1ccc(NC(=O)c2c(C)oc3ccc(O)c(CN4CCC(C)CC4)c23)cc1Cl	TGFb inhibitor 12.6µM, ATXN viability 14.1µM, HepG2 tox 10µM
COc1ccc(C(=O)Nc2c(-c3cccs3)c(=O)c3ccccc3n2C)cc1	Nrf2 inh inconclusive, ATXN viability inconclusive
CCN(CC)C(=O)[C@H]1C[C@H](CC(=O)NCc2ccco2)C(=O)N2CCc3c([nH]c4cc(-c5ccco5)ccc34)[C@]12C	TGFb inhibitor inconclusive, Nrf2 inh inconclusive
CC(NC(=O)C(=O)NCCC1=CCCCC1)c1ccccc1 (stereo unspecified)	none
CCCCCC(=O)N1C[C@H](n2cc(COC(=O)c3ccccc3)nn2)[C@@H](O)C[C@@H]1c1ccc(OC)cc1	ATXN2 expr inh inconclusive, ATXN viability inconclusive (no result: A549 viability, Nrf2 inh)
CN(Cc1ccc(Cl)cc1)C(C(=O)NC1CCCCC1)c1cc2ccccc2o1 (stereo unspecified)	TGFb inhibitor inconclusive (no result: A549 viability, Nrf2 inh)
